# Source: PubChem BioAssay
# Tau fibril ThT: tau fibrillization inhibition (ThT binding) | P10636 | recombinant tau K18 P301L, heparin-induced fibrillization, ThT fluorescence | Potency, µM (series often up to 57.4 µM), for the others: top-dose activity, negative = inhibition, most hits filed as inhibitors | 270,000 compounds, 2.1% hits | AID 1460; further: potency means the concentration at half of the fitted maximal effect; nearly all actives have a fitted effect of over 55% in size
# Target sequence (P10636 561-689 P618L limits assumed): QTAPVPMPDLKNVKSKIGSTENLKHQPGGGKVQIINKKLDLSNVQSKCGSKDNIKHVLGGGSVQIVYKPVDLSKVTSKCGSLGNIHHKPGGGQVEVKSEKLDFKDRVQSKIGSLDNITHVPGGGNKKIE
#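 Fibril formation assay: tau K18 P301L at 15 uM with trace Alexa 594 label, heparin inducer 20 uM, pH 7 sodium acetate buffer, 37 C for 6 hr; endpoint ThT signal.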
# Coupling enz: counter-screen for Giardia aldolase inhibitors: coupling enzyme system; coupling enzyme system counterscreen, AmpLite Red fluorescence; activity change, negative = inhibition, % at 58.2 µM, hits read low; 290,000 compounds, 0.67% hits; in the data active means activity change below about -30%
#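 Activity here indicates interference with the coupling reaction, not aldolase inhibition. Compounds at 57.5 uM final met coupling enzymes for 10 min at RT; substrate and AmpLite Red detection followed, with a 525/598 nm fluorescence read after 20 min.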
# Tau FP inhib: inhibitors of human tau fibril formation; P10636; K18 P301L tau heparin fibrillization, Alexa594 FP, 6 h; Potency, µM (doses to about 57.7 µM), without a hit: at the top dose activity, negative = inhibition, usual class: inhibitors; 280,000 compounds, 0.39% hits; further: potency means the concentration at half of the fitted maximal effect; nearly all actives have a fitted effect of over 55% in size
#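 Steps: dispense K18 P301L tau (15 uM plus 0.24 uM Alexa 594 tracer, final) in pH 7 sodium acetate; add compound; add heparin (20 uM final); incubate 6 hr, 37 C; add ThT (30 uM final); after 1 hr ambient, read FP.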
# G9a inh: G9a (human) methyltransferase inhibition | Q96KQ7 | G9a H3K9 monomethylation, AlphaScreen, 2 h | Potency, µM (doses to about 102 µM), without a hit: at the highest dose activity, negative = inhibition, most hits filed as inhibitors | 350,000 compounds, 8.8% hits | AID 504332; further: potency means the concentration at half of the fitted maximal effect; nearly all actives have a fitted effect of over 75% in size
# Target sequence (Q96KQ7 913-1193 limits assumed): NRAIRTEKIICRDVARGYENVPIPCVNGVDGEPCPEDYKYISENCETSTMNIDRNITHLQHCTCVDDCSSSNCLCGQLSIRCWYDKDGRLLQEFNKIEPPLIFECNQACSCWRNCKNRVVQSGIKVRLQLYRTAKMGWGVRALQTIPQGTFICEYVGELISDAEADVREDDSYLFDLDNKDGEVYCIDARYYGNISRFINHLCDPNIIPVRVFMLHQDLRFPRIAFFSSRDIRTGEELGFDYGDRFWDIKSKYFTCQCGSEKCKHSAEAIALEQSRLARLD
#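 G9a (20 nM) was preincubated 15 min with compound, then reacted 2 h at room temperature with 500 nM biotin-H3K9 peptide and 20 µM SAM. Monomethyl-H3K9 detected by AlphaScreen using anti-H3K9me1 antibody.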
# Sfp PPTase inh: blocks B. subtilis Sfp PPTase activity; Q9F4F7; Biochemical Sfp PPTase activity, qHTS; Potency, µM, for inactives: largest response in the series, negative = inhibition, usual class: inhibitors; 310,000 compounds, 3.5% hits; AID 1490;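 further: the enzyme is Sfp with the accession as filed and its product quenches rhodamine fluorescence; potency means the concentration at half of the fitted maximal effect; 0% = enzyme reaction without inhibitor and -100% = no enzyme wells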
#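 Sfp 15 nM + cpd, 15 min RT; start w/ rhodamine-CoA 5 uM, BHQ-2-YbbR 12.5 uM (final); 50 mM Hepes pH 7.6, 10 mM MgCl2, 0.01% NP-40, 0.01% BSA; read 525/598 nm at 0 and 30 min.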
# Tau fluor cs: counter-screen for tau fibril formation inhibitors; 280,000 compounds, 0.93% hits; tau K18 P301L Alexa594 fluorescence, heparin fibrillization; Potency, µM (titrated, usually from 57.7 µM), without a hit: top-dose activity change, negative = decrease; further: potency means the concentration at half of the fitted maximal effect; nearly all actives have a fitted effect of over 55% in size
#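 Human tau K18 P301L (15 uM unlabeled, 0.24 uM Alexa 594-labeled) in 100 mM sodium acetate pH 7 with 20 uM heparin, 6 hr at 37 C. ThT 30 uM added, 1 hr ambient; Alexa 594 FP and total fluorescence read at 555/632 nm.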
# The depositor's hits bear a star; ? = inconclusive; . = no result shown; ! = not active in a repeat; [ ] = remark or other dose. Sampled rows, rich in hits. Any-hit rate of the full collection: about 11%. Unless noted, the call rests on the fitted dose curve; in most records, active means well fitted curve in the direction sought with a large enough effect; inconclusive means small, poorly fitted or top-dose-only effect, or another doubt; inactive means no such curve, though single readings can be large; an effect the other way counts as inactive or inconclusive. Unless noted, on the % scale 0 is the no-effect control and ±100 the full control effect.
SMILES,Tau fibril ThT,Coupling enz,Tau FP inhib,G9a inh,Sfp PPTase inh,Tau fluor cs
CCOC(=O)C(=Cc1cc(=O)c(OC)co1)C(=O)OCC,?,1,?,10µM*,6.3µM*,4%
CSc1c(C#N)sc(=S)n1-c1ccc(C)cc1,-1%,5,-3%,19%,-1%,-1%
O=C(C1=C(O)C(=O)N(c2ncccn2)C1c1ccc(Cl)cc1)c1ccco1 (stereo unspecified),-12%,2,2%,.,-5%,-6%
CN(C)c1ccc(N2CN=C3SCC(=O)N3C2)cc1,5µM*,-51*,13µM*,?,?,?
CCN(CC)c1ccc(CNS(=O)(=O)c2cc3c(cc2C)NC(=O)CO3)cc1,-2%,.,9%,14µM*,.,-19%
COc1ccc(N2CCN(S(=O)(=O)c3ccc(Cl)s3)CC2)cc1,-10%,-1,0%,-25%,-5%,-15%
Cn1cccc1Cc1nnc(SCC(N)=O)n1-c1ccc(F)cc1,-8%,3,-6%,89µM*,-29%,-6%
COc1ccc(N2CCN(C(c3cccs3)C(C)NS(C)(=O)=O)CC2)cc1 (stereo unspecified),-8%,-1,8%,56µM*,-5%,-12%
COc1ccc(NC(=O)N2CCN(c3ccc([N+](=O)[O-])cc3)CC2)cc1OC,8.9µM*,-10,-4%,?,6%,-23%
CCCCC1=CC2=CC(=O)C(C)(OC(=O)c3cnc4ccccc4n3)C(=O)C2=CO1 (stereo unspecified),?,-1,-5%,?,79µM*!,-5%
CC1CCN(C(=O)c2cc3c(=O)n(C)c4cc(Cl)ccc4c3s2)CC1,-7%,.,0%,30%[59 µM],.,-5%
CC1CN(C(=S)Nc2ccc(Cl)cc2)CC(C)O1 (stereo unspecified),.,0,.,-14%,-5%,.
Cc1ccc(C(=O)N/C(=C\c2ccc(-c3ccccc3[N+](=O)[O-])o2)C(=O)NCCN(C)C)cc1,.,-42*,.,.,40µM*,.
CC(C)[C@H](NC(=O)N1CC(=O)Nc2ccccc21)C(=O)N[C@@H](C(=O)O)c1ccccc1,.,2,.,?,5%,.
CCOC(=O)c1c(NC(C)=O)sc2c1CCN(Cc1ccccc1)C2,.,0,.,.,1%,.
COc1ccc(-c2ocnc2C(=O)Nc2ccc(N3CCOCC3)cc2N2CCOCC2)cc1OC,.,3,.,?,-13%,.
CCOc1ccc(NC(=O)CCc2nnc3n(C)c(=O)c4sccc4n23)cc1,?,.,4%,-9%[59 µM],.,-16%
CN(C)c1ccc(/C=C/c2cc[n+](C)cc2)cc1,4µM*,-2,?,10µM*,3%,14µM*[fluorescent]
COc1ccc(CN(C)Cc2c(O)ccc3cc(Br)ccc23)cc1OC,.,0,.,25µM*,-5%,.
Cn1c(CN2CCOCC2)nc2cc(NC(=O)c3ccccc3[N+](=O)[O-])ccc21,-3%,.,-2%,-23%[59 µM],.,-8%
CC(C)(C)C1CCc2c(sc(NC(=O)Cn3nnc(-c4ccccc4Cl)n3)c2C#N)C1 (stereo unspecified),-1%,.,?,-21%[59 µM],.,?
N#C/C(=C\c1c[nH]c2ccccc12)C(=O)c1ccc(O)c(O)c1,10µM*,.,4%,18µM*,.,16µM*[quencher]
COc1ccc(NC(=O)CSC2=Nc3ccccc3C3=NC(CCC(=O)NCc4ccco4)C(=O)N23)cc1 (stereo unspecified),-3%,.,-4%,5%[59 µM],.,-9%
COc1ccccc1OCC(O)Cn1c(=N)n(Cc2ccccc2)c2ccccc21 (stereo unspecified),6%,-4,-5%,-26%[12.7 µM],-12%,3%
COc1cccc(CNC(=O)CN2C(=O)COc3ccc(S(=O)(=O)Nc4ccccc4)cc32)c1,7%,.,1%,-16%[59 µM],.,-22%
COc1ccccc1C(=O)ON=C1c2ccccc2-c2ccccc21,8%,-10,7%,7%[59 µM],?,4%
CCOc1ccc(Nc2ncnc3ccc([N+](=O)[O-])cc23)cc1,10µM*,1,16%,-26%,-5%,-16%
Cc1cc(C)c(-n2[nH]nnc2=S)c(C)c1,-1%,6,-12%,14µM*,28µM*,-3%
O=C1C(c2cc(=O)c3ccccc3[nH]2)=C(O)c2ccccc21,4.5µM*,-19,10%,3%[59 µM],-13%,-10%
